# Many of the other results were omitted from the sample, so hits are more common in it than they were.
# Pf Dd2 inh: Plasmodium falciparum Dd2 growth inhibition. actives 4.3% (n = 120,000). P. falciparum Dd2 growth, SYBR Green, 72 h. Potency, µM (doses to about 28.9 µM), inactives show at the highest dose activity, negative = inhibition, most hits filed as inhibitors; active = well fitted inhibition curve with a large enough effect;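 also: plate controls were DMSO vehicle for no effect and reference drug for full effect; nearly all actives have a fitted effect of over 65% in size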
#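 Readout: SYBR Green fluorescence, 485 nm excitation, 535 nm emission, after ~16 h lysis at 37C. Before that, Dd2-infected red cells (2.5% hematocrit) grew 72 h with compound, 29 uM top final concentration.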
# * = called active by the depositor; i = inactive; ! = not active in a repeat; [ ] = remark or other dose. Potency is read from the fitted curve at half-maximal effect.
SMILES,Pf Dd2 inh
Cc1ccc(S(=O)(=O)c2cn(CC(=O)Nc3cccc(Cl)c3)c3ccccc3c2=O)cc1,i
O=C(c1ccccc1F)N1CCC2(CC1)NC(=O)N(Cc1ccc(F)cc1)C2=O,-5%
COC(=O)CNC(=O)N1CC[C@H]2C(=O)NCCCCCCN(Cc3ccncc3)[C@@H]2C1,17%
CSc1cccc(NC(=O)COc2cccc(-c3nnc4n3CCCC4)c2)c1,11µM*
COc1ccccc1-n1c(/C=C/c2c(C)n(C)c3ccccc23)nc2ccccc2c1=O,4µM*
COc1ccc(-c2nn(-c3ccccc3)cc2CN2CCC(C#N)CC2)c(F)c1,11µM*
CCc1cccc(C)c1Nc1c(-c2ccccc2)nc2sccn12,-9%
CSCCC(NS(=O)(=O)c1ccc2c(c1)oc(=O)n2C)C(=O)N1CCN(c2cc(C)ccc2C)CC1 (stereo not drawn),-21%
NCc1cccc(-c2cc(C(F)(F)F)ccc2Cl)c1,10µM*
CCCN1C(=O)c2[nH]nc(-c3ccccc3O)c2C1c1ccc(OCc2ccccc2)c(OCC)c1 (stereo not drawn),11µM*
COc1ccc(C2(C(=O)N3CCCCCCN(C)C(=O)[C@@H]4CCC[C@@H]43)CC2)cc1,-17%
CCC(=O)N1Cc2ccccc2CC2(CCN(Cc3ccncc3)C2)C1 (stereo not drawn),-24%
Cc1cc(-c2cccc(OCCn3ccnc3)c2)ccn1,-10%
CN1C(=O)C2(SCC(=O)N2c2ccc(Cl)cc2)c2ccccc21 (stereo not drawn),i
CCc1nc2nccc(-c3cccc(OC)c3)n2n1,-17%
CN1CCC(N2CCC(N3C(=O)C4(CCCCC4)C3c3ccncc3)CC2)CC1 (stereo not drawn),-1%
O=C(CSc1nc(-c2cccc(F)c2)[nH]c1-c1ccccc1)Nc1ccc2c(c1)OCCO2,11µM*
Cc1ccc(-n2c(-c3ccco3)nc3c(cnn3-c3ccccc3C)c2=O)cc1,i
CCc1nc2c(c(-c3ccc(Cl)cc3)n1)CN(C(=O)C1CCCC1)CC2,i
Cc1cn2nc(C(=O)NCc3cccc(Cl)c3)cc2c(=O)[nH]1,8%
COCCn1ncc(N2CCCC(CC(=O)NCCN3CCCC3)C2)cc1=O (stereo not drawn),39%
COc1cc(C(=O)N2CCN(c3cc(-c4cccs4)[nH]n3)CC2)cc(OC)c1OC,i
COc1ccc(O[C@H]2COCCN(C(=O)COc3ccccc3)C2)cc1,-20%[44.1 µM]
CCn1nc(C(C)C)cc1C(=O)N1CCN(C)C2(CCC(=O)N(C)CC2)C1 (stereo not drawn),-8%
O=C(c1ccccn1)N1CCCC(c2noc(COc3ccccc3)n2)C1 (stereo not drawn),11%
SMILES,Pf Dd2 inh
CNC(=O)[C@@H]1CN(C(=O)c2ccncc2)C[C@H]1CO,41%
O=C(CCc1cccs1)N1CCOC(CCCc2ccccc2)C1 (stereo not drawn),-4%
Cc1cccc(C(=O)N2CCC3(CCCCO3)CC2)c1,i
Cc1ccc(-c2cc3c(=O)n(CCNC(=O)c4ccc5c(c4)OCO5)ccn3n2)cc1C,8%
CCOC(=O)c1c(NC(=O)CSc2cn(CCNC(=O)c3ccccc3F)c3ccccc23)sc2c1CCCC2,-28%
O=C(NC1CC1)C1(CCO)CC12CCOCC2 (stereo not drawn),20%
COc1ccc(-n2cccn2)c(CN2CC[C@H](CO)[C@H](O)C2)c1,i
COc1ccc(CN(C)Cc2ccncc2C)c(OCC(O)CN2CCCC2)c1 (stereo not drawn),2.8µM*
CCN1CCSc2ccc(C(=O)NCc3ccc(OC(C)C)cc3)cc21,17%
COc1ccc(N2C(=O)C3(CCCCC3)C2C(=O)NCCCN2CCCCC2)cc1 (stereo not drawn),11µM*
Cc1ccc(-c2nc3ccccn3c2Nc2ccc3c(c2)OCCO3)s1,i
c1ccc(CCc2noc(-c3ccc(N4CCCOCC4)nc3)n2)cc1,-25%
CC1=NOC(C(=O)N2CCOc3c(O)cc(-c4nc(C)cnc4C)cc3C2)C1 (stereo not drawn),-13%
COC1CCC12CCN(C(=O)c1sc(C)nc1C)CC2 (stereo not drawn),18%
COc1cccc(CNC(=O)N2CC(c3noc(-c4ccncc4)n3)C2)c1,8.9µM*
Cc1cc(C)cc(NC(=O)N2CCCC2c2nncn2C2CCCC2)c1 (stereo not drawn),-8%
CCOc1ccc(C2Cn3nnc(-c4nc(-c5ccc(OC)c(F)c5)no4)c3CO2)cc1 (stereo not drawn),i
CC1=C[C@@H](CNC(=O)C2CCCCC2)[C@H](C(C)C)C[C@H]1Cc1nc2c(C)cccc2[nH]1,-25%[44.1 µM]
CCOC(=O)N1CCN(Cc2nc3cc(NC(=O)CC(C)C)ccc3n2C(C)C)CC1,11µM*
CC(C)NC(=O)N1Cc2ccccc2OC2(CCN(C(=O)c3cccc4[nH]ccc34)CC2)C1,11µM*
Cc1ccc(Cl)cc1-n1ncc2c(NCCc3ccccc3)ncnc21,i

# Assay outcomes (PubChem)
